Data: PubChem BioAssay AID565 (University of Pittsburgh Molecular Library Screening Center, 2006)
Among all 65,000 compounds or so, about 1,200 (1.8%) were called active. This is one part of a sample in which actives are shown more often than they occur. Unmarked numbers belong to inactive results. Rule as the data show it: active = inhibition above about 50%; inactive = the rest.

target: Gag-Pol polyprotein (Human immunodeficiency virus type 1 group M subtype B (isolate HXB2)) (UniProt P04585); test: blockers of HIV-1 RNase H RNA/DNA cleavage – biochemical, fluorescence, primary screen (AID 565); details: RT-RNase H RNA/DNA duplex cleavage, at 10 µM, active compounds read high

Row | Structure (SMILES) | inhibition
1 | N#Cc1ccc(OCCN2C(=O)NC3(CCSC3)C2=O)cc1 (stereo not drawn) | -7.99%
2 | CCOC(=O)c1nc(N)sc1C(=O)OCC | -13.4%
3 | FC(F)(F)c1nnc2sc(-c3ccco3)nn12 | -2.16%
4 | COc1ccc(-c2nc(CS(=O)CC(=O)NCc3ccccn3)c(C)o2)cc1 (stereo not drawn) | 2.69%
5 | Cc1cccc(C(=O)Nc2ccc(CC(=O)O)cc2)c1 | -3.58%
6 | Cc1ccnc(N2CCC(C(=O)NC3CCCCCC3)CC2)n1 | -5.09%
7 | Cc1cc(C)nc(NC2=NCC(=O)N2c2ccc(Cl)cc2)n1 | 4.35%
8 | O=C(CN1C(=O)CSc2ncccc21)N1CCOCC1 | -4.9%
9 | CNC(=O)CN1C(=O)c2ccccc2S1(=O)=O | 4.74%
10 | CCOC(=O)Cc1csc(NC(=O)Nc2ccccc2)n1 | -23.4%
11 | COc1ccc(CCNC(=O)CSc2nnc(CNC(=O)c3cccs3)o2)cc1OC | 4.42%
12 | Cc1cnc(NC(=O)CSc2nnc(-c3ccccc3)n2Cc2ccccc2)s1 | -0.4%
13 | CC(=O)Oc1ccc(C)cc1N1C(=O)c2ccc(C(=O)O)cc2C1=O | -4.48%
14 | CC1Oc2ccccc2N(Cc2cccnc2)C1=O (stereo not drawn) | -1.88%
15 | Cc1cc(C)c2c(n1)nn1c(N3CCN(c4cccc(Cl)c4)CC3)cc(C)nc21 | 29.6%
16 | O=C(CN1CCOCC1)Nc1c(-c2ccccc2)c2cc(Br)ccc2[nH]c1=O | 9.93%
17 | COc1ccc(CN2C(=O)CN=C2Nc2ccc(C)cc2C)cc1 | -7.04%
18 | c1cnn(-c2cc(N3CCOCC3)ncn2)c1 | -2.75%
19 | COC(=O)C1=C(C)NC(=O)NC1/C=C/c1ccccc1 (stereo not drawn) | -63.7%
20 | Cc1ccc(C)n1-c1ccncc1 | -2.45%
21 | CCN(CC)S(=O)(=O)c1ccc2nc(COC(=O)c3n[nH]c4ccccc34)[nH]c2c1 | 55.6% (active)

Row | Structure (SMILES) | inhibition
22 | Cc1ccccc1NC(=O)Cc1nnc(SCC(=O)N2CCN(c3ccccc3)CC2)n1C | 1.53%
23 | Cc1nc(C)c(C(=O)Nc2ccc(C)c(F)c2)o1 | 31.9%
24 | Clc1ccccc1CSc1nnc(-c2ccco2)c(-c2ccco2)n1 | 55.3% (active)
25 | COc1ccccc1NC(=O)CSc1nc2sc(C)c(C)c2c(=O)n1Cc1ccco1 | 9.92%
26 | Cc1nnc(NC(=O)CCC(=O)N2CCC(C)CC2)s1 | -0.8%
27 | Cc1cccc(-n2c(N)c(C(=O)N3CCN(C)CC3)sc2=S)c1 | 90.6% (active)
28 | O=c1cc(O)nc(SCc2ccccc2Cl)[nH]1 | -21.4%
29 | CCOC(=O)CNC(=O)c1nn(-c2cccc(OC)c2)c(=O)c2ccccc12 | -9.52%
30 | CCCC(NS(=O)(=O)c1ccc(OC)cc1)C(=O)O (stereo not drawn) | -5.87%
31 | NC(=O)CSC1=Nc2ccccc2C2=NC(CCC(=O)NCc3ccc(F)cc3)C(=O)N12 (stereo not drawn) | -6.32%
32 | c1ccc(CCn2nnnc2CN2CCN(C3CCCC3)CC2)cc1 | -0.5%
33 | CC1=C(C(=O)Nc2ccccc2)C(c2cccs2)C(C#N)=C(SCC#N)N1 (stereo not drawn) | 55.5% (active)
34 | CCOc1cc(C(=S)N2CCOCC2)ccc1O | 91.2% (active)
35 | CCOC(=O)CSC1=C(C#N)C(c2sccc2C)CC(=O)N1 (stereo not drawn) | -2.34%
36 | COc1ccc(OC)c(NC(=O)Cn2c(=O)oc3ccccc32)c1 | -1.94%
37 | Cc1cc(C(F)(F)F)nn1-c1nc(-c2ccco2)cc(C(F)(F)F)n1 | 94.4% (active)
38 | CC(=O)Nc1ccc(S(=O)(=O)N2CCN(CCCOc3cc(C)ccc3C)CC2)cc1 | -8.05%
39 | CCCc1[nH]nc2c1C(c1ccc(OC)c(Cn3nc(C)c(Br)c3C)c1)C(C#N)=C(N)O2 (stereo not drawn) | 7.36%
40 | CCS(=O)(=O)N1CCCC(C(=O)NCc2ccc(C)cc2)C1 (stereo not drawn) | -25.4%
41 | c1ccc(Nc2nc(-c3ccncc3)cs2)nc1 | -13.7%
42 | O=c1c2ccccc2[nH]c(=S)n1CCN1CCC(=C(c2ccc(F)cc2)c2ccc(F)cc2)CC1 | 53.2% (active)

Row | Structure (SMILES) | inhibition
43 | COc1cc2[nH]c(=S)n(CCN3CCCCC3C)c(=O)c2cc1OC (stereo not drawn) | -11%
44 | Cc1cc(Br)ccc1NC(=O)C1CCCO1 (stereo not drawn) | -14.4%
45 | Cc1cc(=O)n2nc(N3CCCC(C(=O)NCCC4=CCCCC4)C3)sc2n1 (stereo not drawn) | -4.48%
46 | CCOc1cc(S(=O)(=O)NCc2ccc3c(c2)OCO3)ccc1F | -4.32%
47 | O=C(Cn1c(=S)nc2ccccn21)N1CCc2ccccc2C1 | -12.1%
48 | C/C(=C\C(=O)c1ccc(Br)cc1)N1CCCCC1 | -18.6%
49 | O=C(NCc1ccccn1)c1ccc2nc(-c3ccco3)c(-c3ccco3)nc2c1 | 87.7% (active)
50 | Cc1ccc(-c2nn(-c3ccccc3)cc2CN(Cc2ccccc2)C(=O)CCC(=O)O)o1 | 81.7% (active)
51 | CCC1(C)Cc2c(sc3nc4n(c(=O)c23)CCCS4)CO1 (stereo not drawn) | -2.87%
52 | FC(F)(F)c1cc(-c2ccco2)nc(N2CCOCC2)n1 | -9.98%
53 | COc1ccc(Nc2oc(-c3ccccc3Cl)nc2C#N)cc1 | 54.5% (active)
54 | CS(=O)(=O)N(CC(=O)N1CCN(c2cccc(Cl)c2)CC1)c1ccccc1 | -9.31%
55 | O=C(CSc1nnc(Cn2cnc3ccccc32)o1)c1ccccc1 | -18.7%
56 | CN1CCN(C(=O)C2C3C=CC(C3)C2C(=O)O)CC1 (stereo not drawn) | 0.5%
57 | c1ccc(-n2ncc3c2ncn2c(CSc4nc5ccccc5s4)nnc32)cc1 | 63.5% (active)
58 | c1ccc(CSc2nnc(-c3ccco3)n2Cc2ccccc2)cc1 | -24.3%
59 | CCC1(C)N(O)C(C)(C)C(c2ccc(OC)cc2)=[N+]1[O-] (stereo not drawn) | -6.14%
60 | CCCCCCn1c(SCC(=O)c2ccccc2)nc2c1c(=O)[nH]c(=O)n2C | 54.7% (active)
61 | COCCCNC(=O)COc1cc(C)c(Cl)c(C)c1 | -96.5%
62 | Clc1ccc(Cc2nnc(-c3cccs3)o2)cc1 | -42.9%
63 | N#Cc1nc(-c2ccc(OCc3ccccc3)cc2)oc1NCCCN1CCOCC1 | -42.2%
